# Experimental data from ChEMBL document CHEMBL1961873, “Compounds: GSK PKIS; Assays: Nanosyn kinase panel” (2012).
# Molecular target: Tyrosine-protein kinase Yes (Homo sapiens) (UniProt P07947)
# Settings: at 1 µM
# 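Note: values are mean percent inhibition of YES kinase activity.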
# Tyrosine-protein kinase Yes (Homo sapiens), sequence (P07947 2-543 limits assumed): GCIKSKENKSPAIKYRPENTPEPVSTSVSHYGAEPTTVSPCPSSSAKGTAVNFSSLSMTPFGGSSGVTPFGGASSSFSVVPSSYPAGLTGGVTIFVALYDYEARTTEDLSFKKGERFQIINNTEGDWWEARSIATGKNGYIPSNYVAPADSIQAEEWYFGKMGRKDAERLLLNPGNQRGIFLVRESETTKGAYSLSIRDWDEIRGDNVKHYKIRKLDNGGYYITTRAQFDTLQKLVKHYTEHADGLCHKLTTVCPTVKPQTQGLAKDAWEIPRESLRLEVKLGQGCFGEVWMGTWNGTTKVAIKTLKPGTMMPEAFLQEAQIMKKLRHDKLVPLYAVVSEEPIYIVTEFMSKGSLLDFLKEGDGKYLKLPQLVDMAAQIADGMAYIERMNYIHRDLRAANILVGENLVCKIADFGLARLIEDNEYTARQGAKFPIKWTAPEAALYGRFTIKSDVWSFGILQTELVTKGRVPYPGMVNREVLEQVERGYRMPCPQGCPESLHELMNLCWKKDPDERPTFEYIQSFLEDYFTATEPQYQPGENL
row,Structure (SMILES),inhibition
1,COc1ccc(-c2cc3c(N)ncnc3o2)cc1,6.69%
2,COc1cccc(-n2ncc3c(N/N=C/c4ccc(F)cc4)ncnc32)c1,25.1%
3,Nc1ncc(-c2cccc(S(N)(=O)=O)c2)c2scc(-c3ccc(F)c(Cl)c3)c12,56.4%
4,COc1cccc(-c2c[nH]c3c(N/N=C/c4ccncc4)ncnc23)c1,65.2%
5,CN(C)CCOc1ccc(-c2nc(-c3ccncc3)c(-c3ccc4c(c3)CC/C4=N\O)[nH]2)cc1,16.4%
6,Clc1ccc(-c2nn3ncccc3c2-c2ccnc(Nc3ccccc3)n2)cc1,89.5%
7,CCN1CCC(CC(=O)Nc2n[nH]c3nnc(-c4cccc(F)c4F)cc23)CC1,5.8%
8,CCCN(CCS(C)(=O)=O)Cc1ccc(-c2ccc3ncnc(Nc4ccc(OCc5cccc(F)c5)c(Cl)c4)c3c2)o1,8.75%
9,NS(=O)(=O)c1ccc(Nc2ncc(-c3ccccc3)o2)cc1,7.73%
10,Fc1cccc(COc2ccc(Nc3ncnc4sc(-c5ccco5)cc34)cc2Cl)c1,4.21%
11,c1cc(-c2cnn3nc(N4CCOCC4)ccc23)nc(NC2CC2)n1,0.73%
12,Nc1nc(-c2cccc(Cl)c2)c(-c2ccc3ncccc3n2)s1,18.4%
13,COc1ccc(-c2oc3ncnc(N)c3c2-c2ccc(NC(=O)Nc3cc(C(F)(F)F)ccc3F)cc2)cc1,80.1%
14,Cc1ccc(O)cc1Nc1ccnc2cc(-c3ccccn3)ccc12,90.7%
15,Fc1ccc(-c2nn3ccccc3c2-c2ccncc2)cc1,5.66%
16,Cc1ccc2c(-c3ccnc(Nc4ccccc4)n3)c(-c3ccc(F)cc3)nn2n1,92.1%
17,COC(=O)c1sc(-n2cnc3cc(OC)c(OC)cc32)cc1OCc1ccccc1C(F)(F)F,27%
